Source: PubChem (National Center for Advancing Translational Sciences (NCATS))
FMDV antiviral: antivirals against foot and mouth disease virus. 410,000 tested, 1.2% active. FMDV antiviral cell-based qHTS. AID 1159524. Potency, µM (titrated, usually from 57.9 µM), for inactives: top-dose activity change, negative = inhibition, actives largely listed as inhibitors; calls by dose curve; tested in HEK293T cells; note: read-out not given here; potency is the fitted concentration of half-maximal effect; nearly all actives have a fitted effect of over 45% in size
HCV inh: blocks hepatitis C virus; 340,000 tested, 3.4% active; AID 651820; Potency, µM (doses to about 41.8 µM), for inactives: at the highest dose activity change, negative = inhibition, most hits filed as inhibitors; Huh7.5.1 HCVcc-Cre infection, luciferase reporter, 44 h; active = well fitted inhibition curve with a large enough effect; inconclusive = small, poorly fitted or top-dose-only effect, or another doubt; inactive = no such curve, though single readings can be large or run the other way; note: potency is the fitted concentration of half-maximal effect
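Compounds are dispensed onto cells plated 4 h earlier at 1,000 per well, with HCVcc-Cre virus (about 0.5 moi) added next. Following 44 h of culture, luminescent signal is measured for 15 sec after 15 min with substrate at room temperature.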
Lassa entry inh: Lassa virus entry inhibition; Lassa virus pseudotype entry inhibition, cell reporter; Potency, µM (series often up to 37.9 µM), for the others: at the top dose activity change, negative = inhibition, actives largely listed as inhibitors; 300,000 tested, 1.2% active; calls by dose curve; tested in HEK293 cells; note: potency is the fitted concentration of half-maximal effect; nearly all actives have a fitted effect of over 50% in size
Marburg entry inh: Marburg virus entry inhibition; 300,000 tested, 1.8% active; Potency, µM (doses to about 37.8 µM), without a hit: at the highest dose activity change, negative = inhibition, hits mostly inhibitors; Marburg virus pseudotyped entry inhibition, cell reporter; calls by dose curve; tested in HEK293 cells; note: potency is the fitted concentration of half-maximal effect
HCMV antiviral: human cytomegalovirus inhibition; HFF cells, HCMV-luciferase reporter, 72 h; stronger effect = lower value; activity change, negative = inhibition, % at 57.5 µM; 410,000 tested, 4.5% active; AID 1259415; in the data active = activity change below about -60%; inconclusive = no clear call, values can overlap the other calls; inactive = above about -39%
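Inhibition of viral replication was scored as loss of reporter luminescence in HFFs infected with HCMV-luciferase (MOI 1 PFU/cell) for 72 h; compounds tested at 2 doses, normalized to buffer and Salinomycin controls.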
An asterisk follows results filed as active; ? = inconclusive; · = no result given; + = active, no number; [ ] = remark or other dose. Compounds with a hit are over-represented: about 7.9% of the library has one in this group of screens. % is set by controls: 0 for no effect and ±100 for the full control effect.

SMILES	FMDV antiviral	HCV inh	Lassa entry inh	Marburg entry inh	HCMV antiviral
O=C(c1ccccc1Sc1ccccc1[N+](=O)[O-])N1CCCCC1	-9%	-13%	13%	-15%[46.1 µM]	-18
O=C(O)c1cc(N=Nc2c(O)[nH]c3ccc([N+](=O)[O-])cc23)ccc1Cl	10%	8%	·	·	1
Cc1ccccc1OCCNc1cc(N2CCCCC2)ccc1[N+](=O)[O-]	-8%	14µM*	-17%	-2%[46.1 µM]	-28
Cc1nnc(NC(=O)CSc2nc3c([nH]c4ccccc43)c(=O)n2-c2ccc(Cl)cc2)s1	-28%	·	1%[46.1 µM]	·	-13
CCOC(=O)c1c(NC(=O)CS(=O)(=O)c2cn(CC)c3ccccc23)sc2c1CCCC2	-29%	?	-9%	-12%	21
[O-]/C(=C(\C(=S)Nc1ccc(SC(F)F)cc1)[n+]1ccccc1)c1cc(Cl)ccc1Cl	-10%	?	?	?	-61*
Cc1cccc(N(Cc2ccccc2)C(=O)c2ccc(C)c(S(=O)(=O)N3CCOCC3)c2)c1	41%	?	·	·	?
O=C(OCc1cn([C@H]2C[C@H](c3ccc(Cl)cc3)N(C(=O)c3cccs3)C[C@@H]2O)nn1)c1ccccc1	3%	·	·	·	-20
CCOc1ccc(NCc2cccn2-c2nnc(N3CCC(C(=O)NCCc4ccc(OC)c(OC)c4)CC3)s2)cc1	22µM*	·	·	?	-85*
COc1ccccc1OCC(=O)N1CCCC(Nc2ccc(F)c(F)c2)C1 (stereo unspecified)	-16%	17%	-2%	2%	-14
CC1CCCCC12NC(=O)N(CC(=O)NCCc1ccc(S(N)(=O)=O)cc1)C2=O (stereo unspecified)	-2%	5%	·	·	10
COc1ccc(-c2coc3c(C(=O)Nc4cc(OC)c(OC)c(OC)c4)cccc23)c(C)c1	?	·	·	·	-65*
Cc1c(NC(=O)Nc2cccs2)cccc1[N+](=O)[O-]	15%	?	·	·	-72*
Cc1nn2c(COc3ccc(NC(=O)c4ccccc4Cl)cc3)nnc2c2ccccc12	-28%	?	?	7.1µM*	-18
COc1ccc2c(c1)OC[C@H]1[C@H]2N2C(=O)CN(Cc3ccc(C)cc3)C(=O)[C@@]2(C)[C@H]1c1ccccc1	-14%	11µM*	·	·	-12
O=C(Cn1nc(CNc2ccc(Cl)cc2)[n+]2c1CCCCC2)c1ccccc1	-4%	13%	0%	12%	?
COCC(C)n1c(C)cc(C(=O)COC(=O)c2cccn2C)c1C (stereo unspecified)	?	?	·	·	-76*
COc1cc(=O)n2c(c1C(=O)N(C)Cc1nonc1C)CCN(Cc1cc(C)ccc1C)CC2	-19%	·	·	·	·
O=[N+]([O-])c1ccc(NS(=O)(=O)c2ccc(Cl)c(Cl)c2)cc1	10%	·	·	·	-64*
CSc1nc2ccccc2n1CC(=O)N1CCCCC1	-15%	9%	11%	2%	-10
COc1ccc(/C=N/Nc2nnc(-c3ccccc3)c(=O)[nH]2)cc1	6%	6%	?	2%	-100*
Cn1c(CCN2CCN(c3ccccn3)CC2)nc2cc(NS(=O)(=O)c3ccccc3)ccc21	?	10µM*	·	·	+
O=C(Oc1ccc2c3c(c(=O)oc2c1)CCC3)c1ccccc1[N+](=O)[O-]	·	7%	·	·	·
O=C1/C(=C\c2ccc3c(c2)OCO3)CCC/C1=C/c1ccc2c(c1)OCO2	3%	-5%	8%	9%	-89*
CCN(CC(=O)NCc1cccs1)S(=O)(=O)c1ccccc1Cl	-4%	7%	-2%	-12%	-37
O=c1cc(C(F)(F)F)[nH]c2c(OC(F)(F)F)cccc12	?	11%	11%[46.1 µM]	?	-95*
Cc1cc(N=Cc2c(O)n(-c3cccc(Cl)c3)c(=O)c3ccccc23)no1	-18%	16%	?	-25%	-60*
Cc1ccc(CNC(=O)c2cc3c(=O)n4ccccc4nc3n(Cc3ccco3)c2=N)cc1	?	?	11%	3%	-26
